Only some compounds are listed: those with a hit (about 1.8% of all), similar ones and a draw of the others.
Vif-APOBEC3G blk = blocks the Vif interaction with human APOBEC3G; Potency, µM (top dose mostly 46.1 µM), usual class: inhibitors; Q9HC16; 410,000 tested, 0.076% active; HeLa A3G-eYFP + Vif (tagged APOBEC3G with the HIV-1 protein that degrades it), YFP fluorescence, overnight; note: nearly all actives have a fitted effect of over 60% in size
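HeLa cells stably expressing Vif and C-terminally eYFP-tagged A3G, seeded overnight at 37 deg C, then exposed to compound by pintool overnight at 37 deg C. Rise in yellow fluorescence (Ex 488/Em 500-530, Acumen) marks blocked Vif-driven A3G degradation.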
VDR inhibitor = blocks the human vitamin D receptor; P11473; Potency, µM, most hits filed as inhibitors; VDR-SRC2-3 peptide fluorescence polarization, 2 h; AID 504847; 400,000 tested, 0.93% active
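The screen uses fluorescence polarization to detect compounds that interfere with recruitment of the SRC2-3 coactivator peptide to VDR; plates are read after 2 h at room temperature.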
Vif-A3F inh = inhibitors of Vif-A3F interaction. HeLa A3F-eYFP + Vif (tagged APOBEC3F with the HIV-1 protein that degrades it), YFP fluorescence increase. Potency, µM (series often up to 46.1 µM). 390,000 tested, 0.2% active. AID 602313; note: nearly all actives have a fitted effect of over 65% in size
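HeLa cells stably expressing Vif plus C-terminally eYFP-tagged A3F were seeded, incubated overnight at 37 deg C, dosed with compound, incubated overnight again at 37 deg C. Yellow fluorescence (Ex 488/Em 500-530) reported blocked Vif-mediated A3F-eYFP degradation.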
TrxR1 substrate = rat thioredoxin reductase 1 substrate activity | O89049 | purified TrxR1 substrate turnover, NADPH consumption readout | Potency, µM (series often up to 114 µM) | 390,000 tested, 0.01% active; note: nearly all actives have a fitted effect of over 50% in size
Target sequence (O89049 whole entry, looked up): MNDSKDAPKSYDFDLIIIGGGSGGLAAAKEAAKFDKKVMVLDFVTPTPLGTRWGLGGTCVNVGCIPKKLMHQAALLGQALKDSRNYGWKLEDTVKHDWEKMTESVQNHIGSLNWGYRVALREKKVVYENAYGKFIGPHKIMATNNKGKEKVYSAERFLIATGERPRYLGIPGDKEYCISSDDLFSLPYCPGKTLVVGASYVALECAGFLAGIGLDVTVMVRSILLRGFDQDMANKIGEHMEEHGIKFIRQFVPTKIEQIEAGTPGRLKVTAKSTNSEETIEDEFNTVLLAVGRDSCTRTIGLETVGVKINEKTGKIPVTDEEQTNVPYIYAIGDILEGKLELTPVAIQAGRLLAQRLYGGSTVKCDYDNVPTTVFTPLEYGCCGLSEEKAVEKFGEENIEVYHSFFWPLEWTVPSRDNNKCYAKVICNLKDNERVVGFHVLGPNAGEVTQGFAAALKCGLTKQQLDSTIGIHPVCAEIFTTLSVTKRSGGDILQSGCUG
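Rat TrxR1, dispensed at 90 nM, was prereduced with 400 uM NADPH (final) for 5 min at ~22 deg C, then incubated with compound 15 min before 400 uM selenite. A first-read NADPH fluorescence drop versus no-compound background flagged substrates.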
rTrxR1 inhibitor = inhibitors of rat thioredoxin reductase 1 | O89049 | recombinant rTrxR1, NADPH fluorescence consumption, selenite substrate | Potency, µM (series often up to 114 µM), actives largely listed as inhibitors | 390,000 tested, 1% active | AID 588453; note: nearly all actives have a fitted effect of over 65% in size
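Rat TrxR1 (90 nM in the dispensed reagent) was pre-reduced with 400 uM NADPH for 5 min at room temperature, then incubated with compound for 15 min. After 400 uM selenite was added, NADPH fluorescence (Ex 340/Em 450 nm) was followed for 8 min.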
Numbers stand for hits; ! = a repeat was not active; [ ] = remark or other dose. Calls come from the whole dose curve; as a rule, active = well fitted curve in the direction sought with a large enough effect; inconclusive = small, poorly fitted or top-dose-only effect, or another doubt; inactive = no such curve, though single readings can be large; an effect the other way counts as inactive or inconclusive.

What do the screens show for `C=CCN1[C@@H](C(C)C)COCCS1(=O)=O`?
Vif-APOBEC3G blk: inactive; TrxR1 substrate: inactive; rTrxR1 inhibitor: inactive

Results for C/C(=N\NC(=O)c1cccnc1)c1ccc(OC2OCCOC2Oc2ccc(/C(C)=N/NC(=O)c3cccnc3)cc2)cc1 (centres undefined) ?
Vif-APOBEC3G blk: inactive; VDR inhibitor: 39.8µM; Vif-A3F inh: inactive; TrxR1 substrate: inactive; rTrxR1 inhibitor: inactive

Results for CCCOc1cc(N)ccc1C(=O)OCCN(CC)CC ?
Vif-APOBEC3G blk: inactive; VDR inhibitor: inactive; Vif-A3F inh: inactive; TrxR1 substrate: inactive; rTrxR1 inhibitor: inactive

Results for Oc1ccc(C=Nc2ccc(N3CCOCC3)cc2)c(O)c1 ?
Vif-APOBEC3G blk: inactive; VDR inhibitor: inactive; Vif-A3F inh: inactive; TrxR1 substrate: inactive; rTrxR1 inhibitor: inactive

How did O=C(c1cc2ccccc2[nH]1)c1cc2cc(O)ccc2[nH]1 do in these assays?
Vif-APOBEC3G blk: inactive; TrxR1 substrate: inactive; rTrxR1 inhibitor: inactive

Results for CCc1cc(C(=O)Nc2sc(C)c(CC)c2C#N)no1 ?
Vif-APOBEC3G blk: inactive; VDR inhibitor: 79µM; Vif-A3F inh: inactive; TrxR1 substrate: inactive; rTrxR1 inhibitor: inactive

Results for CCOC(=O)c1cnc2c(ccc3ccccc32)c1Nc1ccc(Cl)cc1 ?
Vif-APOBEC3G blk: inactive; VDR inhibitor: inactive; Vif-A3F inh: inactive; TrxR1 substrate: inactive; rTrxR1 inhibitor: inactive

What do the screens show for `Cc1ccc(S(=O)(=O)N2CCN(c3nc(-n4c(=O)[nH]c5ccccc54)nc4ccccc34)CC2)cc1`?
TrxR1 substrate: inactive; rTrxR1 inhibitor: inactive

How did O=[N+]([O-])C(=C1Nc2ccccc2N1)C(Cl)=C(Cl)Cl do in these assays?
Vif-APOBEC3G blk: inactive; VDR inhibitor: inconclusive; Vif-A3F inh: inactive; TrxR1 substrate: inactive; rTrxR1 inhibitor: 11.2µM

Results for CCCOc1ccc(N)cc1N ?
Vif-APOBEC3G blk: inconclusive; VDR inhibitor: inconclusive; Vif-A3F inh: 22µM; TrxR1 substrate: inactive; rTrxR1 inhibitor: inconclusive

Results for FC(F)(F)c1cc(NC(=S)Nc2ccc3cc4ccccc4cc3c2)cc(C(F)(F)F)c1 ?
VDR inhibitor: 22.4µM

Results for CC(/C=C1\SC(=S)N(c2ccc(C(=O)O)cc2)C1=O)=C\c1ccccc1 ?
Vif-APOBEC3G blk: inactive; VDR inhibitor: 89.1µM; Vif-A3F inh: inactive; TrxR1 substrate: inactive; rTrxR1 inhibitor: inactive

How did NN=C1c2cc(S(=O)(=O)NCCO)ccc2-c2ccc(S(=O)(=O)NCCO)cc21 do in these assays?
Vif-APOBEC3G blk: inactive; VDR inhibitor: inactive; TrxR1 substrate: inactive; rTrxR1 inhibitor: inactive

Results for CCn1c(SCc2nc3sc(C(=O)O)c(C)c3c(=O)[nH]2)nnc1-c1ccc(Cl)cc1 ?
Vif-APOBEC3G blk: inactive; VDR inhibitor: inactive; Vif-A3F inh: inactive; TrxR1 substrate: inactive; rTrxR1 inhibitor: inactive

Results for COc1ccc(C(=O)CCS(=O)(=O)c2ccc(C)cc2)cc1 ?
Vif-APOBEC3G blk: inactive; VDR inhibitor: inconclusive; Vif-A3F inh: inactive; TrxR1 substrate: inactive; rTrxR1 inhibitor: 14.1µM

Results for Cc1noc(C)c1-c1nc(NCc2ccccc2)c2ccccc2n1 ?
VDR inhibitor: 35.5µM

How did O=C(CCS(=O)(=O)c1ccc(Br)cc1)Nc1ccccn1 do in these assays?
Vif-APOBEC3G blk: inactive; VDR inhibitor: inactive; Vif-A3F inh: inactive; TrxR1 substrate: inactive; rTrxR1 inhibitor: 45µM

What do the screens show for `N#Cc1cccc(-c2nc(NCc3ccccc3)c3ccccc3n2)c1`?
VDR inhibitor: 44.7µM

How did O=C(C1CCCCC1)N(Cc1cccnc1)c1nc2ccc(Cl)cc2s1 do in these assays?
Vif-APOBEC3G blk: inactive; VDR inhibitor: inactive; Vif-A3F inh: inactive; TrxR1 substrate: inactive; rTrxR1 inhibitor: inactive

How did CC(=O)c1ccccc1S(=O)(=O)N1CCN(c2nc(-c3cccs3)nc3ccccc23)CC1 do in these assays?
VDR inhibitor: inactive; TrxR1 substrate: inactive; rTrxR1 inhibitor: inactive

How did CCOC(=O)c1c(N)sc(C(=O)OCCOC)c1C do in these assays?
Vif-APOBEC3G blk: inactive; VDR inhibitor: 79µM; Vif-A3F inh: inactive; TrxR1 substrate: inactive; rTrxR1 inhibitor: inactive

How did Cc1noc(C)c1-c1nccc(NC2CC2)n1 do in these assays?
VDR inhibitor: 50µM

What do the screens show for `Cc1cccc(-c2c3c(=O)n(C)c(=O)n(C)c3cn2-c2cc(N)c(Cl)cc2Cl)c1`?
Vif-APOBEC3G blk: inactive; VDR inhibitor: inactive; Vif-A3F inh: inactive; TrxR1 substrate: inactive; rTrxR1 inhibitor: inactive

How did O=C(O)C1CCC(NSc2ccccc2[N+](=O)[O-])CC1 (centres undefined) do in these assays?
Vif-APOBEC3G blk: inactive; VDR inhibitor: 28.2µM; Vif-A3F inh: inconclusive; TrxR1 substrate: inactive; rTrxR1 inhibitor: inactive

Results for CC(=O)N1CCN(c2nc(-c3ccco3)c3c(c2C#N)CC(C)(C)SC3)CC1 ?
Vif-APOBEC3G blk: inactive; VDR inhibitor: inactive; Vif-A3F inh: inactive; TrxR1 substrate: inactive; rTrxR1 inhibitor: inconclusive

How did CCOC(=O)C(=Cc1ccccc1)C(=O)OCC do in these assays?
VDR inhibitor: 10µM

What do the screens show for `O=C(NC(=S)NNS(=O)(=O)c1ccccc1)c1ccc([N+](=O)[O-])cc1`?
Vif-APOBEC3G blk: inactive; VDR inhibitor: inactive; Vif-A3F inh: inactive; TrxR1 substrate: inactive; rTrxR1 inhibitor: 14µM

How did COc1ccc(C)cc1NC(=O)CSc1ccc(-c2ccco2)nn1 do in these assays?
Vif-APOBEC3G blk: inactive; VDR inhibitor: inconclusive; Vif-A3F inh: inactive; TrxR1 substrate: inactive; rTrxR1 inhibitor: 16µM

What do the screens show for `O=C(C=Cc1cccnc1)c1ccccc1`?
Vif-APOBEC3G blk: inactive; VDR inhibitor: inconclusive; Vif-A3F inh: inactive; TrxR1 substrate: inactive; rTrxR1 inhibitor: 28.2µM

What do the screens show for `COc1ccc(OCC(=O)Nc2nnc3n2CCS3)cc1`?
Vif-APOBEC3G blk: inactive; VDR inhibitor: inactive; Vif-A3F inh: inactive; TrxR1 substrate: inactive; rTrxR1 inhibitor: inactive

How did COc1cc(/C=C/C(=O)c2c(O)cc(C)oc2=O)cc(OC)c1O do in these assays?
Vif-APOBEC3G blk: inconclusive; VDR inhibitor: 22µM!; Vif-A3F inh: inactive; TrxR1 substrate: inactive; rTrxR1 inhibitor: inconclusive

Results for CC1=NN(c2ccccc2)C(=O)/C1=C/C=C/C=C/N(C)C ?
Vif-APOBEC3G blk: inactive; VDR inhibitor: inactive; Vif-A3F inh: inactive; TrxR1 substrate: inactive; rTrxR1 inhibitor: inactive

What do the screens show for `O=C(CCl)N(c1ccc(Cl)cc1)c1c[nH]c2ccccc12`?
Vif-APOBEC3G blk: inactive; VDR inhibitor: inconclusive; Vif-A3F inh: inactive; TrxR1 substrate: inactive; rTrxR1 inhibitor: 0.45µM

Results for Cn1ccsc1=NC(=O)c1ccc(S(C)(=O)=O)c([N+](=O)[O-])c1 ?
Vif-APOBEC3G blk: inconclusive; VDR inhibitor: inactive; Vif-A3F inh: inactive; TrxR1 substrate: inactive; rTrxR1 inhibitor: 56.2µM

Bioassay records from PubChem BioAssay.
